These results are taken from PubChem BioAssay AID1345083 (National Center for Advancing Translational Sciences (NCATS), 2018).

Each structure is given as a SMILES string. Hit rate of the full screen: of about 94,000 compounds, about 6,200 (6.6%) were called active. Inconclusive results (about 31%) are left out. The sample as a whole holds a higher share of actives than the screen did. Unmarked numbers belong to inactive results. The call rests on the fitted dose curve; in most records, active means well fitted inhibition curve with a large enough effect; inconclusive means small, poorly fitted or top-dose-only effect; inactive means flat fitted curve, though single readings scatter.
On the % scale 0 is the no-effect control and ±100 the full control effect; potency means the concentration at half of the fitted maximal effect.

The assay is described as follows: Cytotoxic Profiling in HEK 293 Cell Line of Diverse Libraries Using Quantitative High-Throughput Screening. Further: nearly all actives have a fitted effect of over 60% in size. Conditions: HEK 293 viability, ATP luminescence (CellTiter-Glo), 48-72 h; series mostly up to 115 µM; activity change, negative = cytotoxicity: at the top concentration. The source says: Cell-based phenotypic screening is a commonly used approach to discover biological pathways, novel drug targets, chemical probes and high-quality hit-to-lead molecules. Many hits identified from high-throughput screening campaign are ruled out through a series of follow-up potency, selectivity/specificity, and cytotoxicity assays. Prioritization of molecules with little or no cytotoxicity for a more in-depth downstream evaluation influence the future direction of projects, so cytotoxicity profiling of the screening libraries at early stage is essential for increasing the likelihood of candidate success. In this study, we analyzed results from a cell-based cytotoxicity screening campaign, comprising nearly 10,000 compounds in NCATS annotated libraries, and over 100,000 compounds in a diversity library, evaluated in four normal cell lines (HEK 293, NIH 3T3, CRL-7250 and HaCat) and a cancer cell line (KB 3-1, a HeLa subline) with overall screening outcomes, hit rates, pan-activity and selectivity. For the annotated library, we also examined the primary targets and mechanistic pathways regularly associated with cell death. To our knowledge, this is the first study to use high-throughput screening to profile large libraries for cytotoxicity assessment in both normal and cancer cell lines. In summary, the results generated here constitutes a valuable resource for the scientific community and provides insight on identifying cytotoxic compounds with particular mechanisms of action, and prioritizing compounds with suitable cytotoxicity profile for further evaluation.
HEK 293 cells were seeded into white 1536-well plates using a Multidrop Combi peristaltic dispenser (ThermoFisher, Waltham, MA) at a density of 250 cells/well in 5 uL of medium respectively. A pintool (Kalypsys) was used to transfer 23 nL of compound solution to the 1536-well assay plates. After 48 or 72 hr incubation at 37 degree Celsius, 5% CO2 and 95% humidity, 2.5 uL of CellTiter-Glo (Promega) was dispensed into each well using a dispenser (Aspect Automation, St. Paul, MN) with solenoid valves (Lee Valves, Westbrook CT). Plates were left at room temperature for 10 min before imaging the ATP-coupled luminescence using a ViewLux microplate imager (PerkinElmer, Waltham, MA).
A general note: ATP-based viability assays read luminescence as a measure of living cells.
For `O=C([C@H]1CN2CCC1C[C@@H]2Cn1cc(CCO)nn1)N1CCCC1` (some centres undefined), the “outcome” value was “inactive [at 172 µM]”. In the case of `CC(C)N1C[C@@H]2OCC(=O)N(Cc3cccnc3)[C@@H]2C1`, the “activity change, negative = cytotoxicity” value is -2.45% [at 230 µM].

Consider `Cn1nc(-c2cccs2)cc1[C@H]1CN2CC[C@H]1C[C@@H]2CNC(=O)Nc1ccccc1`, for which the Potency was 112 µM (active). Take `CC[C@H]1CN2CC[C@H]1C[C@@H]2CNCc1cccc(C#N)c1`: the “activity change, negative = cytotoxicity” value is -0.0855% [at 230 µM]. Regarding `Cc1nc(-c2ccccc2)cc([C@H]2CN3CC[C@H]2C[C@@H]3CNC2CCOCC2)n1`, the Potency was 31.6 µM (active). Take `O=C(Nc1ccc(Cl)cc1)N1C[C@@H]2C[C@H](C1)c1c(-c3ccccc3F)ccc(=O)n1C2`: the “activity change, negative = cytotoxicity” value is -4.3%. Take `C#CCN1C(=O)[C@@H]2[C@H](c3ccccc31)[C@@H](C(=O)OCC)[C@@H](c1ccccc1)N2C(=O)COC`: the Potency was 44.7 µM (active). For the molecule `CCNC(=O)N1CC2CN(C(C)C)CC(C1)O2`, the “activity change, negative = cytotoxicity” value is -6.72%. The same measure, in the same setting: then `O=C(NC[C@H]1C[C@@H]2CCN1C[C@@H]2CN1CCC(Cc2ccccc2)CC1)c1ccco1`, with -25.4% [at 172 µM]. In the case of `O=C(Nc1ccc2n(c1=O)C[C@H]1C[C@@H]2CN(C(=O)c2ccccn2)C1)c1ccc(F)cc1`, the “activity change, negative = cytotoxicity” value is -3.73% [at 172 µM]. As for `CN1C[C@H]2CN(Cc3cnn(C)c3)CCN2C1=O`, the “activity change, negative = cytotoxicity” value was -15.1% [at 230 µM]. Consider `Cn1nc(-c2cccs2)cc1[C@H]1CN2CC[C@H]1C[C@@H]2CNC(=O)CCCC(=O)O`, for which the “outcome” value is “inactive [at 172 µM]”. For `Cn1cccc1CN1CCC2(COc3ccncc3[S+](=O)([O-])N2)C1` (centres undefined), the “activity change, negative = cytotoxicity” value was -7.93%. In the case of `COc1ccccc1-c1cc([C@H]2CN3CC[C@H]2C[C@@H]3CNC(=O)c2ccco2)nc(C)n1`, the “activity change, negative = cytotoxicity” value was -23.8% [at 172 µM]. The same measure, in the same setting: then `Cc1ccccc1-c1ccc2n(c1=O)C[C@H]1C[C@@H]2CN(C(=O)CSCC(=O)O)C1`, with -1.03% [at 172 µM]. Take `Cc1ccc(C(=O)NC[C@H]2C[C@@H]3CCN2C[C@@H]3c2cc(-c3ccco3)nc(C)n2)cc1`: the Potency was 79.4 µM (active). Turning to `O=C(NC[C@H]1C[C@@H]2CCN1C[C@@H]2CN1CCN(c2ncccn2)CC1)c1ccc(C(F)(F)F)cc1`, the “activity change, negative = cytotoxicity” value is -17.4%. The same measure, in the same setting: then `O=C(Nc1ccccc1)[C@H]1CN2CCC1C[C@@H]2Cn1cc(CO)nn1` (some centres undefined), with -2.81% [at 172 µM].

`COc1ccccc1-c1cc([C@H]2CN3CC[C@H]2C[C@@H]3CNC(C)=O)n(C)n1`: the “activity change, negative = cytotoxicity” value is -4.81% [at 172 µM]. For the molecule `Cc1nc(-c2ccccc2)cc([C@H]2CN3CC[C@H]2C[C@@H]3CNC2CCN(C)CC2)n1`, the Potency was 28.2 µM (active). Turning to `COc1ccc(-c2cc([C@H]3CN4CC[C@H]3C[C@@H]4CNC(=O)c3ccccc3)n(C)n2)cc1OC`, the “activity change, negative = cytotoxicity” value is -10.2%. `CNC1CCOCC1`: the “outcome” value was “inactive [at 287 µM]”. In the case of `C=CCN(C)C[C@H]1CN2CC[C@H]1C[C@@H]2CNC(=O)Nc1cccc(SC)c1`, the Potency was 63.1 µM (active). On the same count and under the same terms, the figure for `CN(Cc1ccccc1)C[C@H]1CN2CC[C@H]1C[C@@H]2CNC(=O)Nc1cccc(C#N)c1` is 89.1 µM (active). Consider `Nc1cccc(-c2cn(C[C@H]3CC4CCN3C[C@@H]4C(=O)NCc3ccc(F)cc3)nn2)c1` (some centres undefined), for which the “activity change, negative = cytotoxicity” value was -7.43% [at 172 µM]. Turning to `Cc1nc(-c2ccc(C(F)(F)F)cc2)cc([C@H]2CN3CC[C@H]2C[C@@H]3CNC(=O)c2ccco2)n1`, the Potency was 20 µM (active). Take `Cn1cc(CN2CCN3C(=O)N(c4ccccn4)C[C@H]3C2)cn1`: the “outcome” value is “inactive [at 172 µM]”. With `CCCCc1cn(C[C@H]2C[C@@H]3CCN2C[C@@H]3C(=O)NCCNC(C)=O)nn1`, the “activity change, negative = cytotoxicity” value was -2.52% [at 172 µM]. Still for that read-out and setting: the figure for `CN(C)C(=O)[C@H]1CN2CCC1C[C@@H]2Cn1cc(-c2ccc(-c3ccccc3)cc2)nn1` (some centres undefined) is -17.4% [at 172 µM]. The same measure, in the same setting: then `CC1=NOC2(CCN(Cc3c[nH]c4ccccc34)CC2)C1`, with 4.67% [at 172 µM]; and `Cc1ccc([C@@H]2CN(Cc3ncc[nH]3)[C@@H]3C4CCN(CC4)[C@@H]32)cc1`, with 3.55%. The same measure, in the same setting: then `O=C(COc1ccccc1)N1C[C@@H]2C[C@H](C1)c1c(-c3ccccc3F)ccc(=O)n1C2`, with -23.1% [at 172 µM]; and `CCCCOC(=O)N1C[C@H](C(=O)OCC)[C@H]2c3ccccc3N(C)C(=O)[C@]21C`, with -18.1% [at 57.5 µM].

As for `CC[C@H]1CN2CC[C@H]1C[C@@H]2CNC(=O)c1ccc(N(C)C)cc1`, the “activity change, negative = cytotoxicity” value is 4.54% [at 172 µM]. Consider `Cn1nc(-c2ccc(F)cc2)cc1[C@H]1CN2CC[C@H]1C[C@@H]2CNCc1ccccn1`, for which the Potency is 63.1 µM (active). With `C[S+](=O)([O-])N1CCC2(CC1)CC(c1cccnc1)=NO2`, the “activity change, negative = cytotoxicity” value was 0.463%. As for `COc1ccccc1-c1ccc(N2CC3CC(C2)c2cccc(=O)n2C3)nn1` (centres undefined), the “activity change, negative = cytotoxicity” value is 1.75%. On the same count and under the same terms, the figure for `COCC1CN(Cc2ccsc2)CC12CCNCC2` (centres undefined) is -27.7%; for `CC(=O)NCCNC(=O)[C@H]1CN2CCC1C[C@@H]2Cn1cc(-c2ccc(C(C)(C)C)cc2)nn1` (some centres undefined) it is -3.54%. As to `FC(F)(F)CN1C2CCC1CN(c1cccc(Cl)n1)C2`, the outcome was inactive. Take `CC(=O)Nc1ccc(-c2ccc3n(c2=O)C[C@H]2C[C@@H]3CN(C3CCN(C)CC3)C2)cc1`: the “activity change, negative = cytotoxicity” value was -24.1% [at 172 µM].

On to `COc1cccc(C(=O)N2CCC3(CC2)NCc2ccccc2-n2ccnc23)c1`, for which the “activity change, negative = cytotoxicity” value was -24.7%. On the same count and under the same terms, the figure for `CCCSc1ncc(CN2CC[C@H]3CNC[C@H]32)cn1` is -10.3%. With `O=S1(=O)NCC2(CCN(Cc3ccc(Cl)s3)C2)Oc2ncccc21` (centres undefined), the call was inactive. With `O=C([C@H]1CN2CCC1C[C@@H]2Cn1cc(-c2ccccc2)nn1)N1CCOCC1` (some centres undefined), the “activity change, negative = cytotoxicity” value was 0.574% [at 172 µM]. Still for that read-out and setting: then `COc1ccc(-c2cc([C@H]3CN4CC[C@H]3C[C@@H]4CNC(=O)C3CC3)n(C)n2)cc1OC`, with -9.12% [at 172 µM]. Regarding `CN(CCc1ccccn1)C[C@H]1CN2CC[C@H]1C[C@@H]2CNC(=O)c1ccccc1`, the “activity change, negative = cytotoxicity” value is -30% [at 172 µM]. Same read-out and setting: then `COc1ccccc1-c1cc([C@H]2CN3CC[C@H]2C[C@@H]3CNC(=O)c2ccco2)n(C)n1`, with 4.65% [at 172 µM]. For the molecule `COCC(=O)NC[C@H]1C[C@@H]2CCN1C[C@@H]2CN1CCN(C)CC1`, the “activity change, negative = cytotoxicity” value is -12.1% [at 172 µM].

With `COc1ccc(C(=O)NC[C@H]2C[C@@H]3CCN2C[C@@H]3c2cc(-c3ccccc3)nn2C)cc1`, the Potency is 89.1 µM (active). `COc1ccc(CC(=O)N2C[C@@H]3CC[C@H](C2)N(CC2CCC2)C3)c(OC)c1`: the “activity change, negative = cytotoxicity” value was -22.9%. Regarding `CN(C)[C@@H]1CN(C(=O)Cc2ccc(F)cc2)C[C@H]1CO`, the molecule was classed as inactive.

Take `CC(C)NC(=O)NC[C@H]1C[C@@H]2CCN1C[C@@H]2CN1CCCC1`: the “activity change, negative = cytotoxicity” value was 2.65% [at 172 µM]. Turning to `C=C[C@H]1CN2CC[C@H]1C[C@@H]2CNC(=O)c1ccc(C(F)(F)F)cc1`, the “activity change, negative = cytotoxicity” value is -7.78% [at 172 µM].
